The results in this text go back to PubChem BioAssay AID504580 (NMMLSC, 2011).

Fewer than 10 of roughly 2,000 compounds were called active.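 How the source made its calls: active means compounds that quench the bead-bound fluorescent RNA probe, cutting fluorescence to under half of the solvent control; inactive means the rest.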 A selection follows.

This experiment in a line: bead-bound FAM aptamer signal quenchers – biochemical, single point, cherry pick 1, flow cytometry, artefact control for GRK2 RNA aptamer inhibitor project, confirmation (AID 504580).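 Further: counterscreen run without GRK2 so only probe quenching by compound is measured.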 The conditions noted are these: Carboxyfluorescein RNA aptamer on beads, flow cytometry quenching; at 10 µM; active compounds read low. Background: In flow cytometry, cells or beads pass a laser one at a time.
In the case of `CN/C(=C\[N+](=O)[O-])NCCSCc1csc(CN(C)C)n1`, the fluorescence response (% of DMSO) was 99.2% (inactive).

Consider `Cc1ccc(-c2nn(-c3ccccc3)cc2/C=C2\SC(=S)N(CCCCCC(=O)O)C2=O)o1`, for which the fluorescence response (% of DMSO) is 136% (inactive).

As for `CCOC(=O)c1sc2nc(CSc3ccccc3)[nH]c(=O)c2c1C`, the fluorescence response (% of DMSO) was 106% (inactive).

For `O=C(COc1ccccc1)NCCc1nc2ccccc2[nH]1`, the fluorescence response (% of DMSO) is 99.7% (inactive).

`CCN1/C(=C\c2ccc3ccccc3[n+]2CC)Sc2cc(C)ccc21`: the fluorescence response (% of DMSO) is 173% (inactive).

`CC(NC(=O)C1CCCN(S(=O)(=O)c2ccc(-n3cnnn3)cc2)C1)c1ccc(F)cc1` (stereo not drawn): the fluorescence response (% of DMSO) is 105% (inactive).

In the case of `O=C1C2N=NN(CC(=O)N3N=C(c4cccc5ccccc45)CC3c3ccccc3)C2C(=O)N1c1ccccc1` (stereo not drawn), the fluorescence response (% of DMSO) was 91.2% (inactive).

Take `CC(C)CN(C(=O)c1cccc(S(=O)(=O)N2CCCCC2)c1)C1CCS(=O)(=O)C1` (stereo not drawn): the fluorescence response (% of DMSO) is 102% (inactive).

As to `O=C(Oc1ccc(Br)cc1)c1cccnc1`, the fluorescence response (% of DMSO) was 96.7% (inactive).

For `CCOCCCNC(=O)C(NC(=O)CNC(=O)c1ccccc1)c1ccc(OC)cc1` (stereo not drawn), the fluorescence response (% of DMSO) is 96% (inactive).

Consider `Cc1cc2cc(CNC(=O)c3cccs3)ccc2[nH]1`, for which the fluorescence response (% of DMSO) is 86.2% (inactive).

In the case of `CCOC(=O)C(C)n1cnc2scc(-c3ccc(C)c(C)c3)c2c1=O` (stereo not drawn), the fluorescence response (% of DMSO) was 95.4% (inactive).

On to `OC(CN=c1sc2ccccc2n1CC(O)COc1ccccc1)COc1ccccc1` (stereo not drawn), for which the fluorescence response (% of DMSO) was 95.8% (inactive).

Consider `O=C(NCC12CC3CC(C1)CC(CNC(=O)N1CCCC1)(C3)C2)N1CCCC1`, for which the fluorescence response (% of DMSO) is 98.2% (inactive).

In the case of `O=C(NCc1ccccc1Cl)c1ccc2c(=O)n(CC3CCCO3)c(=S)[nH]c2c1` (stereo not drawn), the fluorescence response (% of DMSO) is 95.6% (inactive).

As for `Cc1ccccc1-c1nnn(CC(=O)c2ccc(S(=O)(=O)N3CCCC3)cc2)n1`, the fluorescence response (% of DMSO) was 96.4% (inactive).

For the molecule `COc1cc(C(=O)OCC(=O)N(CC(C)C)C2CCS(=O)(=O)C2)ccc1OCC(C)C` (stereo not drawn), the fluorescence response (% of DMSO) was 91.4% (inactive).

Regarding `COc1ccc(-n2nc(C(=O)NCC(=O)N3CCCCCC3)c3ccccc3c2=O)cc1Cl`, the fluorescence response (% of DMSO) was 105% (inactive).

`CN(Cc1ccccc1)C(=O)c1cccc(C(=O)N(C)Cc2ccccc2)c1`: the fluorescence response (% of DMSO) is 101% (inactive).

Take `O=C(Nc1nnc(-c2ccccc2)o1)c1cccc(S(=O)(=O)N2CCOCC2)c1`: the fluorescence response (% of DMSO) is 101% (inactive).

As for `Nc1ccc2nc3c(=O)[nH]c(=S)[nH]c3nc2c1`, the fluorescence response (% of DMSO) is 83.9% (inactive).

With `CSc1nc2ccccc2c(=O)n1Cc1ccc(F)cc1`, the fluorescence response (% of DMSO) was 100% (inactive).

Turning to `Cc1nn(Cc2ccc(F)cc2)c(C)c1NC(=O)c1noc2c1CCc1ccccc1-2`, the fluorescence response (% of DMSO) was 97% (inactive).

In the case of `COC(=O)N/N=C/c1ccc(/C=N/NC(=O)OC)cc1`, the fluorescence response (% of DMSO) is 100% (inactive).

On to `O=C(c1cnn(-c2ccc(Cl)cc2)c1)c1ccccc1O`, for which the fluorescence response (% of DMSO) is 101% (inactive).

Take `COc1ccc(C(=O)NCCNc2ccc([N+](=O)[O-])cn2)cc1`: the fluorescence response (% of DMSO) was 99.4% (inactive).

Take `Cc1nc(C(=O)NCc2ccccc2)sc1C1(C)CC(c2cccnc2)=NO1` (stereo not drawn): the fluorescence response (% of DMSO) was 97.1% (inactive).

`O=C(c1cc2cc(F)ccc2[nH]1)N1CCN(c2ccc(F)cc2)CC1`: the fluorescence response (% of DMSO) is 97.9% (inactive).

On to `Cc1ccc(S(=O)(=O)CCC(=O)Nc2nnc(CC(C)C)s2)cc1`, for which the fluorescence response (% of DMSO) is 99.8% (inactive).

As to `O=S(=O)(Nc1ccc(-c2ccc(N3CCOCC3)nn2)cc1)c1cc(Cl)ccc1Cl`, the fluorescence response (% of DMSO) was 108% (inactive).

Take `Cc1cc(C(=O)NC2CCN(Cc3ccccc3)CC2)n[nH]1`: the fluorescence response (% of DMSO) was 96.6% (inactive).

As for `CC(C)Cn1c(CN(Cc2ccccc2)Cc2ccccc2)nc2c1c(=O)n(C)c(=O)n2C`, the fluorescence response (% of DMSO) is 98% (inactive).

For the molecule `Cc1cccc(NC(=O)C2CCCN(C(=O)NCc3ccccc3)C2)c1C` (stereo not drawn), the fluorescence response (% of DMSO) is 102% (inactive).

Consider `CC(=O)c1ccc(OCC(O)CN2CCN(S(=O)(=O)c3cccc(Br)c3)CC2)cc1` (stereo not drawn), for which the fluorescence response (% of DMSO) was 142% (inactive).

Take `C/C(=N\Nc1nc2ccccc2[nH]1)c1cccs1`: the fluorescence response (% of DMSO) was 92.8% (inactive).

In the case of `CSc1ccc(/C=C2\NC(=O)NC2=O)cc1`, the fluorescence response (% of DMSO) was 95.8% (inactive).

For the molecule `O=C(CCNC(=O)c1ccccc1)NN=Cc1ccc(Br)o1`, the fluorescence response (% of DMSO) was 96.6% (inactive).

Regarding `CCOC(=O)C1CCCN(Cc2nc(N)nc(Nc3ccc(C)cc3)n2)C1` (stereo not drawn), the fluorescence response (% of DMSO) is 80% (inactive).

For the molecule `CC(=O)N1CC[n+]2c(-c3ccc([N+](=O)[O-])cc3)csc21`, the fluorescence response (% of DMSO) was 103% (inactive).

Turning to `COc1ccc(Nc2nc(-c3cccnc3)nc3ccccc23)cn1`, the fluorescence response (% of DMSO) is 101% (inactive).

In the case of `Cc1nc(Nc2ccccc2F)c2nnn(Cc3ccccc3Cl)c2n1`, the fluorescence response (% of DMSO) is 99.8% (inactive).

With `Cc1cc(/C=C2\SC(=O)N(C)C2=O)c(C)n1-c1cccc(C(=O)O)c1`, the fluorescence response (% of DMSO) was 96.6% (inactive).

As to `Cn1c(=O)c2c(nc(N3CCOCC3)n2CCNC2=NCCC2)n(C)c1=O`, the fluorescence response (% of DMSO) is 99.8% (inactive).

As for `O=C(NC(=O)c1cc(OCC(F)(F)F)ccc1OCC(F)(F)F)Nc1ccccc1`, the fluorescence response (% of DMSO) was 103% (inactive).

As to `COc1ccc(Nc2cc(Sc3ccc(OC)cc3)ncn2)cc1`, the fluorescence response (% of DMSO) was 101% (inactive).

Turning to `COc1ccc(Cl)cc1NC(=O)CCS(=O)(=O)c1cc2c(cc1C)NC(=O)CO2`, the fluorescence response (% of DMSO) is 99.6% (inactive).

Consider `O=C(COC(=O)c1ccc(F)cc1F)Nc1ncccn1`, for which the fluorescence response (% of DMSO) was 95.8% (inactive).

As for `COCCCNC(=O)CNC(=O)c1nn(-c2ccc(OC)cc2)c(=O)c2ccccc12`, the fluorescence response (% of DMSO) is 96.3% (inactive).

Consider `O=C(CCS(=O)(=O)c1ccc(Br)cc1)NCCc1ccc(Cl)cc1`, for which the fluorescence response (% of DMSO) was 102% (inactive).

As to `CCCCn1nc(C(=O)OCC(=O)Nc2sccc2C(N)=O)c2ccccc2c1=O`, the fluorescence response (% of DMSO) was 99.8% (inactive).

With `COC(=O)c1ccc(C)c(NC(=O)C2CC(=O)N(C3CCCC(C)C3C)C2)c1` (stereo not drawn), the fluorescence response (% of DMSO) was 94.9% (inactive).

Take `O=C(c1ccc(Cl)cc1)c1ccc(OCC(O)CN2CCCCC2)cc1` (stereo not drawn): the fluorescence response (% of DMSO) was 101% (inactive).

For `CCC(=C/c1sc2ccc3ccccc3c2[n+]1C)/C=C1\Sc2ccc3ccccc3c2N1C`, the fluorescence response (% of DMSO) was 10.7% (active).

As for `COc1cc(C(=O)NCc2ccc3c(c2)cc(C)n3C)cc(OC)c1OC`, the fluorescence response (% of DMSO) is 96.5% (inactive).

Regarding `O=C(NCc1ccccc1)c1cccc(NC(=O)C2CCCCC2)c1`, the fluorescence response (% of DMSO) was 98% (inactive).

Take `CCCc1nc2ccccc2c(=O)n1NC(=O)c1c(O)c2ccccc2[nH]c1=O`: the fluorescence response (% of DMSO) is 101% (inactive).

In the case of `COCCn1c(C)cc(C(=O)CN2c3cccc4cccc(c34)S2(=O)=O)c1C`, the fluorescence response (% of DMSO) was 98% (inactive).

Regarding `Cn1c(=O)[nH]c(=O)c2c1nc(N1CCN(C(c3ccccc3)c3ccccc3)CC1)n2CCO`, the fluorescence response (% of DMSO) is 98.3% (inactive).

Consider `Cc1ccc(N2C(=O)C3N=NN(CC(=O)N4N=C(c5cccc6ccccc56)CC4c4ccccc4)C3C2=O)cc1` (stereo not drawn), for which the fluorescence response (% of DMSO) was 101% (inactive).

Regarding `Cc1ccc(C(CNC(=O)Nc2cccc(C)c2)N2CCN(C)CC2)cc1` (stereo not drawn), the fluorescence response (% of DMSO) is 98% (inactive).

In the case of `CNS(=O)(=O)c1cccc(C(=O)NCC2CCCCC2)c1`, the fluorescence response (% of DMSO) was 101% (inactive).

For the molecule `CN(CC(=O)Nc1ccc(N2CCOCC2)cc1)CC(=O)Nc1ccccc1[N+](=O)[O-]`, the fluorescence response (% of DMSO) was 101% (inactive).

Regarding `COc1ccc(N2CCN(C(CNS(=O)(=O)c3ccc(C)cc3)c3ccccc3)CC2)cc1` (stereo not drawn), the fluorescence response (% of DMSO) was 98.2% (inactive).

Take `Cc1ccccc1CN1CCN(CC(=O)NCc2ccccn2)C1=O`: the fluorescence response (% of DMSO) is 101% (inactive).

With `CCOc1ccccc1C(=O)NCc1ccco1`, the fluorescence response (% of DMSO) is 96% (inactive).

In the case of `CCN1/C(=C/c2ccc3ccc(C)cc3[n+]2CC)Sc2ccccc21`, the fluorescence response (% of DMSO) was 142% (inactive).

For the molecule `C=C(C)C(=O)Nc1cccc(C2=NOC3(C2)C[C@H](C(N)=O)N(C(=O)C(c2ccccc2)c2ccccc2)C3)c1` (stereo partly drawn), the fluorescence response (% of DMSO) was 102% (inactive).

Regarding `O=C(O)c1ccc2c(c1)C(=O)N(c1ccc(/C=C/C(=O)c3ccccc3)cc1)C2=O`, the fluorescence response (% of DMSO) was 99.8% (inactive).

In the case of `COc1ccc(NC(=O)CN(C)C(=O)c2cc(-c3ccc(C)o3)nc3ccccc23)cc1`, the fluorescence response (% of DMSO) is 100% (inactive).

With `NC(=O)C1CCN(C(=O)c2ccc3c(=O)n(Cc4cccc(Br)c4)c(=S)[nH]c3c2)CC1`, the fluorescence response (% of DMSO) is 98.1% (inactive).

`O=C(Nc1ccc(-c2nnc(-c3ccccc3)o2)cc1)c1ccc(Br)o1`: the fluorescence response (% of DMSO) is 98.8% (inactive).

Take `CCN1C(=O)[C@H]2[C@@H](c3ccc(-c4ccc(OC)cc4)cc3)N[C@@](Cc3ccccc3)(C(=O)OC)[C@H]2C1=O`: the fluorescence response (% of DMSO) was 96.4% (inactive).

For the molecule `COc1cccc(CN(C)CC(=O)Nc2sc3c(c2C#N)CCC3)c1`, the fluorescence response (% of DMSO) is 99.9% (inactive).

For the molecule `C/C(=N\OCC(=O)O)c1ccc(Cl)cc1`, the fluorescence response (% of DMSO) was 101% (inactive).

As for `O=C(NNc1ncnc2c1cnn2-c1ccccc1)c1ccco1`, the fluorescence response (% of DMSO) is 97.9% (inactive).

As to `COc1ccccc1NC(=O)CSc1nc2sc3c(c2c(=O)n1-c1ccccc1)CCN(C)C3`, the fluorescence response (% of DMSO) was 94.8% (inactive).

Consider `O=c1[nH]c(SCc2ccccc2)nnc1-c1ccccc1`, for which the fluorescence response (% of DMSO) is 98.2% (inactive).

For `Cc1csc(=O)n1CC(=O)OCC(=O)N(CC(C)C)c1c(N)n(Cc2ccccc2)c(=O)[nH]c1=O`, the fluorescence response (% of DMSO) is 99.2% (inactive).
